The list is not random: actives were taken first. Their share in the collection is about 11%.
HCV inh – HCV inhibition; AID 651820; 3.4% of 340,000 active; Potency, µM (series often up to 41.8 µM), for the others: at the top dose activity change, negative = inhibition, actives largely listed as inhibitors; Huh7.5.1 HCVcc-Cre infection, luciferase reporter, 44 h; note: % is set by controls: 0 for no effect and ±100 for the full control effect
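Cells seeded at 1,000/well and cultured 4 h, then compounds added followed by HCVcc-Cre virus (~0.5 moi). After 44 h further culture, luciferase substrate was added, plates held 15 min at room temperature, and luminescence read for 15 sec.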
VACV mCherry inh – inhibitors of vaccinia virus infection (mCherry reporter signal). Vaccinia virus mCherry reporter infection, fluorescence. Potency, µM (highest dose often 36.5 µM), for the others: at the top dose activity change, negative = inhibition, actives largely listed as inhibitors. 0.63% of 310,000 active. AID 720579; calls by dose curve; tested in A549 cells; note: % is set by controls: 0 for no effect and ±100 for the full control effect; nearly all actives have a fitted effect of over 35% in size
Pf growth 48h – P. falciparum growth inhibition at 48 hours (one generation); P. falciparum luciferase growth in erythrocytes, 48 h; Potency, µM (doses to about 28.7 µM), inactives show top-dose activity change, negative = inhibition, actives largely listed as inhibitors; 5.9% of 310,000 active; AID 504832; note: % is set by controls: 0 for no effect and ±100 for the full control effect
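A one-generation exposure of luciferase-tagged malaria parasites in RPMI 1640/Albumax erythrocyte culture, 37 C and 5% CO2. Inhibition is inferred from decreased luminescence after adding detection reagent.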
VACV Venus inh – vaccinia inhibition (Venus reporter) | 0.46% of 330,000 active | Vaccinia virus Venus reporter expression, fluorescence | AID 720580 | Potency, µM (highest dose often 36.5 µM), without a hit: at the highest dose activity change, negative = inhibition, usual class: inhibitors; calls by dose curve; tested in A549 cells; note: % is set by controls: 0 for no effect and ±100 for the full control effect; nearly all actives have a fitted effect of over 30% in size
NS1 inh – influenza NS1 inhibition | 0.4% of 270,000 active | Potency, µM (titrated, usually from 46.1 µM), without a hit: top-dose activity, positive = more growth | AID 2326; calls by dose curve; note: actives are rising curves; nearly all actives have a fitted effect of over 50% in size
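S. cerevisiae expressing influenza A NS1, grown in glucose, washed, then diluted 1:100 into pH 6.0 -URA galactose medium with 23 nl compound. Growth recovery read as OD600; NS1-free strain serves as control.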
Pf growth 96h – P. falciparum growth inhibition at 96 hour, primary screen for plastid delayed-death inhibitors | P. falciparum luciferase reporter growth, 96 h | Potency, µM (highest dose often 28.7 µM), inactives show top-dose activity change, negative = inhibition, hits mostly inhibitors | 6.9% of 320,000 active | AID 504834; note: % is set by controls: 0 for no effect and ±100 for the full control effect
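Infected RBCs, 2% Hct / 0.05% parasitemia final; luciferase-reporter P. falciparum; cpd 96 h, 37 C, 5% CO2; luciferase detection reagent; luminescence.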
Active calls of the source: *; i = inactive; u = inconclusive; x = no result given; [ ] = remark or other dose. Unless noted, calls come from the whole dose curve; as a rule, active = well fitted inhibition curve with a large enough effect; inconclusive = small, poorly fitted or top-dose-only effect, or another doubt; inactive = no such curve, though single readings can be large or run the other way. Potency is the fitted concentration of half-maximal effect.

SMILES	HCV inh	VACV mCherry inh	Pf growth 48h	VACV Venus inh	NS1 inh	Pf growth 96h
CCN(CC)c1ccc(N=Cc2ccc(N(CC)CC)cc2O)cc1	-13%	x	1.2µM*	x	-1%	x
CCOC(=O)c1nc(C)nc(Sc2n[nH]c(-c3ccccc3)n2)c1C	4%	x	10µM*	x	-7%	u
O=[N+]([O-])c1cccnc1N1CCN(Cc2ccc3c(c2)OCO3)CC1	2%	-6%	-3%	-15%	14%	u
CC(=O)NNC(=O)c1[nH]c2ccc(Cl)cc2c1-c1ccccc1	9%	x	5%	x	-1%	19%
COc1ccc(NC(=O)c2ccc(NC3=NC4CS(=O)(=O)CC4S3)cc2)cc1 (configuration not stated)	12%	-11%	10%	-10%	-3%	10µM*
Cc1ccc(S(=O)(=O)N/N=C/c2cc(Br)ccc2O)cc1	0%	-26%	33%	-1%	-8%	38%
COc1cc(CNC(C)(C)CO)ccc1OCC(=O)Nc1ccc(Br)cc1	13µM*	x	9%	x	-1%	-13%
COc1ccc(NC(=O)c2cc(-c3ccco3)on2)cc1	-15%	-13%	443%	-7%	x	u
Clc1ncc(CN2CCN(c3ccccc3)CC2)s1	u	-9%	12%	-20%	1%	7%
Cc1nn(Cc2ccc(F)cc2)c2sc(C(=O)Nc3ccc(N4CCOCC4)cc3N3CCOCC3)cc12	u	u	12µM*	u	20%	15µM*
Brc1ccc(-c2csc(/N=C/N3CCOCC3)n2)cc1	u	x	75%	u	-52%	66%
CCC(NC(=O)C1CCCO1)c1ccccc1 (configuration not stated)	7%	-13%	29%	-6%	-5%	u
CCCC(=O)Nc1nc2nc(C)cc(=O)n2[nH]1	4%	x	18%	-16%	0%	x
COc1ccc(/C=C/c2nc(S(=O)(=O)c3ccccc3)c(NCCCN(C)C)o2)cc1OC	7%	x	12µM*	x	2%	u
O=c1c2ccccc2nc2ccc(NCc3cccs3)nn12	7%	x	366%	x	x	u
Cc1ccc(S(=O)(=O)N2CCCN(c3nc4cc(C)ccc4cc3C#N)CC2)cc1	22µM*	i	u	-9%	18%	u
COc1ccc(NC(=O)CN(C)C(=O)CCC2CCCC2)cc1	-7%	-11%	13%	-8%	7%	-4%
CCNC(=S)/N=C(/Nc1ccc(OC)cc1)Nc1nc(C)cc(C)n1	u	-2%	u	-3%	-3%	u
CC1CC(C)CN(C(=O)CCc2nnc3ccc(N4CCCCC4)nn23)C1 (configuration not stated)	7%	-16%	-18%	1%	0%	u
CCCCN1C(=O)C(O)=C(C(C)=O)C1c1ccccc1[N+](=O)[O-] (configuration not stated)	9%	x	24%	x	3%	-1%
CC1CC2(CCCCC2)Nc2ccc3ccccc3c21 (configuration not stated)	-4%	122%	10µM*	105%	-4%	-21%
COc1ccccc1N1CCN(C(=O)C2CCN(C(=O)c3ccc(C(C)(C)C)cc3)CC2)CC1	u	u	4.7µM*	-25%	-35%	0%
O=C(Nc1ccc(CN2CCCCC2)cc1)c1sc2ccccc2c1Cl	11µM*	i	62%	-10%	-74%	u
CC1Sc2ccc(S(=O)(=O)CCC(=O)N3CCc4ccccc43)cc2NC1=O (configuration not stated)	3%	-8%[7.34 µM]	-1%	3%[7.34 µM]	10%	17µM*
O=C(CN1C(=O)NC(Cc2c[nH]c3ccccc23)C1=O)Nc1cccc(S(=O)(=O)N2CCCCCC2)c1 (configuration not stated)	10µM*	u	-20%	u	21%	u
SMILES	HCV inh	VACV mCherry inh	Pf growth 48h	VACV Venus inh	NS1 inh	Pf growth 96h
COc1ccc(CN2CCN(S(=O)(=O)c3ccc(C)cc3)CC2)cc1Br	32µM*	x	-8%	x	-86%	x
CCCN(CCC)CC(O)Cn1c2ccccc2c2ccccc21 (configuration not stated)	u	-4%	u	-7%	-2%	u
O=C1CSc2ccccc2N1	-5%	-12%	x	-16%	x	x
COc1ccc(C(=O)C[n+]2ccc3ccccc3c2C)cc1	21%	-13%[7.34 µM]	u	-4%[7.34 µM]	-4%	u
Cc1ccccc1N(C(=O)c1snc(C(N)=O)c1N)C(C(=O)NCC1CCCO1)c1ccc(N(C)C)cc1 (configuration not stated)	-1%	-12%	1.7µM*	-12%	3%	u
O=C(O)CNC(=S)NCc1ccccc1	12%	1%	13µM*	7%	14%	20%
Cc1ccc(S(=O)(=O)N2CCOCC2)cc1NC(=O)CSc1nc2ccccc2c(=O)n1Cc1ccccc1	-28%	-6%	u	-17%	u	5.2µM*
Cc1cc(C(=O)CSc2nnc(-c3ccco3)o2)c(C)n1-c1ccc2c(c1)OCCO2	13µM*	x	x	-18%	1%	12µM*
COc1ccc(CCCNC(=O)C2CCC(=O)N(CCc3cccc(F)c3)C2)cc1 (configuration not stated)	15%	i	2%	-22%	-16%	4.1µM*
Cc1cccc(COCC(Cc2ccccc2)N2CCN(C(=O)c3cccc(Cl)c3)CCC2=O)c1 (configuration not stated)	u	i	u	u	-20%	12µM*
Cc1ccc(C(=O)Nc2nc(-c3ccccn3)cs2)cc1S(=O)(=O)N1CCOCC1	5.6µM*	x	1.7µM*	x	x	0.47µM*
CCN1CCc2c(sc(NC(=O)c3ccc(S(=O)(=O)N(C)c4ccccc4)cc3)c2C(=O)NC)C1	u	x	2.1µM*	x	14%	1.5µM*
Oc1ccc(C2=NN(c3ccccc3)C(c3ccc(F)cc3)C2)cc1 (configuration not stated)	10µM*	-30%	9.3µM*	u	-60%	u
CCCC(=O)Nc1nc2c(s1)COc1ccccc1-2	-16%	-26%	86%	-26%	-20%	52%
O=C(CSc1n[nH]c(-c2ccccn2)n1)Nc1cccc(Cl)c1	10µM*	u	u	-23%	-9%	u
